Source: PubChem BioAssay
Luciferase inh – blocks Photinus pyralis firefly luciferase activity | P08659 | purified firefly luciferase, luminescence, 8 min | Potency, µM (highest dose often 57.1 µM), hits mostly inhibitors | 72,000 compounds, 2.2% hits | AID 411; also: nearly all actives have a fitted effect of over 40% in size
Target sequence (P08659 whole entry, looked up): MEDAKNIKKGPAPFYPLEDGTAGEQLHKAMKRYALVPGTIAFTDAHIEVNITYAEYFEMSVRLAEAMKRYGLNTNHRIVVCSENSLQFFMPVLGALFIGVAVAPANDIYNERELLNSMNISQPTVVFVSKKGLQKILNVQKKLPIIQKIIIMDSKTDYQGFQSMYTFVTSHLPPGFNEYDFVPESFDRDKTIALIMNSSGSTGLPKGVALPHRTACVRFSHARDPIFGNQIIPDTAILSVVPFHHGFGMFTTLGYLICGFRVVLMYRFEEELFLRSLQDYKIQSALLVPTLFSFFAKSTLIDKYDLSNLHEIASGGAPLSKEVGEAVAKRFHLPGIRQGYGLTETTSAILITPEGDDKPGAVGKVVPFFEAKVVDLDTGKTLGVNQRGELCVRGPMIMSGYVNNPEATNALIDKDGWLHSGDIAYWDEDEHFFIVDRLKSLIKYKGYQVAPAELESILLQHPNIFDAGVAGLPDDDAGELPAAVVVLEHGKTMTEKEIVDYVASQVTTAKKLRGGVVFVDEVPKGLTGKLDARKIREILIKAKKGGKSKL
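Substrate buffer containing 10 uM ATP (pH 7.2 imidazole, Mg2+, KCl, detergent, BSA) is dispensed, compound pinned in, then luciferase/luciferin detector mix added. After 8 min at ambient temperature, light output is measured.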
p53ts 32C tox – kills p53ts cells at the permissive temperature; AID 924; Potency, µM (titrated, usually from 46.1 µM), hits mostly cytotoxic; H1299-p53A138V at 32C, ATP luminescence viability, 24 h; 130,000 compounds, 0.93% hits; also: nearly all actives have a fitted effect of over 55% in size
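ATP-content luminescence (ATPlite) read-out after 24 h compound exposure at 32C in H1299-p53A138V cells (600/well). Tested up to 46 uM. Normalized to DMSO (0%) and 100 uM tamoxifen (100% killing); Hill-fit AC50.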
p53ts 39C tox – kills p53ts cells at the nonpermissive temperature | Potency, µM (series often up to 46.1 µM), usual class: cytotoxic | AID 902 | H1299-p53A138V viability at 39C, ATP luminescence, 24 h | 130,000 compounds, 1.5% hits; also: nearly all actives have a fitted effect of over 55% in size
Each line names hits and unclear results; the compound was inactive in the other large screens. Rows were chosen to be rich in hits. Some 2.5% of all compounds tested hit in one or more screens of this group. Calls follow the shape of the dose curve; as a rule, active = well fitted curve in the direction sought with a large enough effect; inconclusive = small, poorly fitted or top-dose-only effect, or another doubt; inactive = no such curve, though single readings can be large; an effect the other way counts as inactive or inconclusive.

Cc1ccc(C)c(Cn2c(=O)n(CCCCC(=O)NCc3ccccc3Cl)c(=O)c3ccccc32)c1	p53ts 39C tox 25.1µM (no result: Luciferase inh)
CCCN(CCC)S(=O)(=O)c1ccc(C(=O)Nc2cccc(-c3nc4ccccc4[nH]3)c2)cc1	none (no result: Luciferase inh)
CC1=C(\C=C/C(C)=C/C=C\C(C)=C\C(=O)Nc2ccc(O)cc2)C(C)(C)CCC1	none (no result: p53ts 32C tox, p53ts 39C tox)
CCOc1ccc(Nc2nc(-c3cccc(Cl)c3)c3c(n2)-c2ccccc2OC3)cc1	p53ts 32C tox inconclusive, p53ts 39C tox 10µM (no result: Luciferase inh)
CC(=O)c1ccc(N2CCN(C(=O)C3CCN(S(=O)(=O)c4c(C)noc4/C=C/c4ccc(C)cc4)CC3)CC2)cc1	none (no result: Luciferase inh)
Cc1ccc(C=Nc2ccc(N(C)C)cc2)o1	Luciferase inh 3.2µM
O=C(O)c1ccc(COc2ccccc2Cl)cc1	none
C=C(C)C(O)C(CC/C=C(\C)C(=O)OCC)OC (stereo not drawn)	none (no result: Luciferase inh)
CCCCn1nc(NC(=O)c2cccs2)c2cc3cc(OC)ccc3nc21	Luciferase inh inconclusive
CCOC(=O)c1ccccc1NC(=O)CCc1c(C)nc2ncnn2c1C	none (no result: Luciferase inh)
COc1ccc(OC2C=CC(C#Cc3ccccc3)OC2CO)cc1 (stereo not drawn)	none (no result: Luciferase inh)
COc1ccc(-c2coc3ccc(O[C@@H]4O[C@@H](COC(C)=O)[C@@H](OC(C)=O)[C@@H](OC(C)=O)[C@H]4OC(C)=O)c(OC(C)=O)c3c2=O)cc1	none (no result: p53ts 32C tox, p53ts 39C tox)
CC(C)(C)C(=O)Nc1ccc(-c2nc3ccccc3s2)cc1	p53ts 32C tox 0.32µM, p53ts 39C tox 0.32µM (no result: Luciferase inh)
Cc1ccc(-n2c3c(cc(C(=O)Nc4ccccc4C(N)=O)c2=O)C(=O)CC(C)(C)C3)cc1	none (no result: Luciferase inh)
CN(C)c1ccc(N=Nc2ccccc2C(=O)OCC(=O)N(C)c2ccccc2)cc1	p53ts 32C tox 10µM, p53ts 39C tox inconclusive (no result: Luciferase inh)
CCOc1ccccc1NC(=O)c1cc2ccc3cccnc3c2[nH]1	p53ts 39C tox inconclusive (no result: Luciferase inh)
N#CCc1nc(CSc2nc3ccccc3o2)cs1	none
c1ccc(-c2noc(COc3ccc4c(c3)OCO4)n2)cc1	none
CN(c1cccc(NC(=O)Nc2cccc(Cl)c2)c1)S(C)(=O)=O	Luciferase inh 10µM
CCOC(=O)c1c(-c2ccccc2)oc2ccc(NS(=O)(=O)c3ccc(C(C)C)cc3)cc12	p53ts 39C tox inconclusive (no result: Luciferase inh)
CC(C)CCNC(=O)c1ccc2c(c1)nc1n2CCCCC1	p53ts 32C tox 15.8µM, p53ts 39C tox 3.16µM (no result: Luciferase inh)
COc1ccccc1OCCCCn1c(C2CC(=O)N(c3ccccc3Cl)C2)nc2ccccc21 (stereo not drawn)	p53ts 32C tox inconclusive, p53ts 39C tox 20µM (no result: Luciferase inh)
COc1ccc(-n2c(=O)c(-c3ccccc3)nc3cnc(N4CCOCC4)nc32)cc1	none
Cc1ccc2sc(-c3ccc(N)cc3)nc2c1	p53ts 32C tox 2.5µM, p53ts 39C tox 3.2µM (no result: Luciferase inh)
CC(=O)OCC(=O)[C@]12OC(C)(C)O[C@@H]1C[C@H]1[C@H]3CC=C4C[C@@H](O)CC[C@]4(C)[C@H]3CC[C@]12C	none
COc1ccc(/C=C/C(=O)c2ccc(C)s2)cc1	p53ts 32C tox 32µM (no result: Luciferase inh)
O=C(c1ccccc1)c1cccc(NC(=O)c2ccco2)c1	none
CCOC(=O)c1oc2c(c1C)-c1nn(Cc3ccc(Cl)cc3)cc1CC2	none (no result: Luciferase inh)
COc1ccc(OC)c(NC(=O)c2cnc(N3CCCCC3)c3ccccc23)c1	none (no result: Luciferase inh)
Cc1ccccc1CNC(=O)Cn1ccc2cc(S(=O)(=O)N3CCCCC3)ccc21	none (no result: Luciferase inh)
Cc1ccc(S(=O)(=O)N2CCOCC2)cc1C(=O)Nc1ccc(-c2cn3ccsc3n2)cc1	none
COc1ccc(C)cc1NC(=O)C(Cc1ccccc1)NS(=O)(=O)c1cccs1 (stereo not drawn)	none (no result: Luciferase inh)
Cc1ccc2oc(=O)c3cc(C(=O)N4CCN(c5ccccc5)CC4)sc3c2c1	none (no result: Luciferase inh)
Cc1cn2c(=O)cc(COC(=O)c3cccc(NC(=O)COc4ccccc4)c3)nc2s1	none (no result: Luciferase inh)
CNc1oc(Cc2cccc3ccccc23)nc1C#N	none
C[C@@H](Cc1ccccc1)Nc1ncnc2c1ncn2[C@@H]1O[C@@H](CO)[C@H](O)[C@@H]1O	none
O=C(COc1ccc(C(=S)N2CCOCC2)cc1)N1CCCC1	none
CCc1ccc(OC(=O)c2ccn(CC)n2)cc1	Luciferase inh 12.6µM
CCc1ccc(NC(=O)CC2C(=O)N(c3ccc(Cl)cc3)C(=O)N2Cc2ccco2)cc1 (stereo not drawn)	p53ts 39C tox inconclusive (no result: Luciferase inh)
CCc1cccc(NC(=O)c2cc3c(s2)-c2ccccc2OC3)c1	p53ts 39C tox inconclusive (no result: Luciferase inh)
O=C(Nc1cccc(NC(=O)c2nccc3ccccc23)c1)c1ccco1	Luciferase inh 13µM, p53ts 32C tox inconclusive, p53ts 39C tox inconclusive
CCN1C(=S)SC(=O)C1=C1C=C(C)OC(C)=C1	none
CC(C)(C[C@@]1(C)NC(=O)NC1=O)OCc1ccccc1	none
Nc1nc(Nc2ccccc2)nc2ccccc12	Luciferase inh 6.3µM, p53ts 32C tox 4µM, p53ts 39C tox 2.5µM
O=c1cc(-c2ccccc2O)oc2c(O)c(O)ccc12	none
COC(=O)c1ccc(CSc2nccn2C)cc1	none
CCc1nnc(NC(=O)c2nc(S(=O)(=O)Cc3ccc(C)cc3)ncc2Cl)s1	p53ts 32C tox 15.8µM, p53ts 39C tox 6.31µM (no result: Luciferase inh)
CCOC(=O)c1cc2c(=O)n3ccccc3nc2n(C(C)C)c1=NC(=O)C(C)(C)Oc1ccc(Cl)cc1	none (no result: Luciferase inh)
O=C(Nc1nn[nH]n1)c1nc(-c2ccccc2)cc(=O)[nH]1	none
CCNc1ncc2nc(-c3cc(F)cc(F)c3)c(=O)n(C3CC3)c2n1	none
COc1ccc(N=c2oc3cc(O)ccc3cc2C(=O)NCC2CCCO2)cc1 (stereo not drawn)	none
COc1ccc(NC(=O)C(=O)NCC(c2cccnc2)N2CCc3ccccc3C2)cc1 (stereo not drawn)	p53ts 32C tox inconclusive, p53ts 39C tox 10µM (no result: Luciferase inh)
CCCn1nc(NC(=O)c2cccs2)c2cc3cc(OC)ccc3nc21	Luciferase inh 10µM, p53ts 32C tox inconclusive, p53ts 39C tox inconclusive
O=C(Nc1cc2ccc(O)cc2oc1=O)c1ccccc1	p53ts 32C tox inconclusive, p53ts 39C tox 7.94µM (no result: Luciferase inh)
CC(=O)Nc1cccc(N(C)S(C)(=O)=O)c1	none
O=c1ccc2ccc(O)cc2o1	none (no result: Luciferase inh)
Cc1cc(C(=O)COC(=O)CN(C)S(=O)(=O)c2ccc(Cl)cc2)c(C)n1CC1CCCO1 (stereo not drawn)	none
O=C(Nc1ccc2oc(-c3cccnc3)nc2c1)c1cccnc1	none
O=[N+]([O-])c1ccc(C(c2sc3nc(-c4ccco4)nn3c2O)N2CCN(Cc3ccccc3)CC2)cc1 (stereo not drawn)	none (no result: Luciferase inh)
CCOC(=O)c1c(C)[nH]c(C(=O)COC(=O)C2CC2C)c1C (stereo not drawn)	Luciferase inh 10µM
O=C(CCS(=O)(=O)c1nc(-c2ccc3c(c2)OCO3)cc(C(F)(F)F)n1)Nc1ccc(F)cc1F	none (no result: Luciferase inh)
CCS(=O)(=O)Nc1cc(-c2cn3ccc(C)cc3n2)ccc1C	p53ts 32C tox inconclusive, p53ts 39C tox 12.6µM (no result: Luciferase inh)
Cc1cnc(CNc2ccnc(-c3ccccc3C(F)(F)F)n2)cn1	none
O=C(CCN1C(=O)c2ccccc2C1=O)Nc1ccc(-c2cn3ccsc3n2)cc1	p53ts 39C tox inconclusive
